VDR inhibitor = Inhibitors of the vitamin D receptor (VDR): qHTS; Vitamin D3 receptor (Homo sapiens), P11473; AID 504847, 2011; hit rate 0.93% among 400,000; VDR-SRC2-3 peptide fluorescence polarization, 2 h; Potency, µM, inactives show max response, negative = inhibition, hits mostly inhibitors
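Signal is fluorescence polarization, reporting how far test compounds block the interaction of VDR with the SRC2-3 coregulator peptide after a 2 h room-temperature incubation.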
TDP1 cell CPT = qHTS for Inhibitors of human tyrosyl-DNA phosphodiesterase 1 (TDP1): qHTS in cells in presence of CPT; AID 686979, 2013; chicken DT40 Tdp1-/-;hTDP1 cells + 20 nM CPT, ATP luminescence, 48 h; hit rate 12% among 420,000; Potency, µM (series often up to 46.2 µM), for inactives: top-dose activity change, negative = growth inhibition, most hits filed as inhibitors; also: nearly all actives have a fitted effect of over 55% in size
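Cell growth measured by CellTiter-Glo luminescence after a minimum 48 h, 37 C compound exposure with 20 nM CPT in Tdp1-knockout DT40 cells stably expressing hTDP1, seeded 400/well; qHTS titration format.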
TDP1 cell noCPT = qHTS for Inhibitors of human tyrosyl-DNA phosphodiesterase 1 (TDP1): qHTS in cells in absence of CPT; DT40 Tdp1-/- hTDP1 cells, no CPT, ATP luminescence, 48 h; Potency, µM (highest dose often 46.2 µM), inactives show at the highest dose activity change, negative = growth inhibition, most hits filed as inhibitors; hit rate 15% among 420,000; AID 686978, 2013; also: nearly all actives have a fitted effect of over 55% in size
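Readout: luminescence from CellTiter-Glo after 30 min in the dark at RT. Cells: DT40 Tdp1-/- with stable hTDP1, 400/well. Exposure: compounds alone, ≥48 hr, 37 °C.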
GCN5L2 inh = qHTS Assay for Inhibitors of GCN5L2; Histone acetyltransferase KAT2A (Homo sapiens), Q92830; GCN5L2 HAT assay, ThioGlo1 CoA-SH fluorescence; Potency, µM (doses to about 58.9 µM), for inactives: top-dose activity change, negative = inhibition, usual class: inhibitors; hit rate 0.21% among 390,000; AID 504327, 2011
Target sequence (Q92830 whole entry, looked up): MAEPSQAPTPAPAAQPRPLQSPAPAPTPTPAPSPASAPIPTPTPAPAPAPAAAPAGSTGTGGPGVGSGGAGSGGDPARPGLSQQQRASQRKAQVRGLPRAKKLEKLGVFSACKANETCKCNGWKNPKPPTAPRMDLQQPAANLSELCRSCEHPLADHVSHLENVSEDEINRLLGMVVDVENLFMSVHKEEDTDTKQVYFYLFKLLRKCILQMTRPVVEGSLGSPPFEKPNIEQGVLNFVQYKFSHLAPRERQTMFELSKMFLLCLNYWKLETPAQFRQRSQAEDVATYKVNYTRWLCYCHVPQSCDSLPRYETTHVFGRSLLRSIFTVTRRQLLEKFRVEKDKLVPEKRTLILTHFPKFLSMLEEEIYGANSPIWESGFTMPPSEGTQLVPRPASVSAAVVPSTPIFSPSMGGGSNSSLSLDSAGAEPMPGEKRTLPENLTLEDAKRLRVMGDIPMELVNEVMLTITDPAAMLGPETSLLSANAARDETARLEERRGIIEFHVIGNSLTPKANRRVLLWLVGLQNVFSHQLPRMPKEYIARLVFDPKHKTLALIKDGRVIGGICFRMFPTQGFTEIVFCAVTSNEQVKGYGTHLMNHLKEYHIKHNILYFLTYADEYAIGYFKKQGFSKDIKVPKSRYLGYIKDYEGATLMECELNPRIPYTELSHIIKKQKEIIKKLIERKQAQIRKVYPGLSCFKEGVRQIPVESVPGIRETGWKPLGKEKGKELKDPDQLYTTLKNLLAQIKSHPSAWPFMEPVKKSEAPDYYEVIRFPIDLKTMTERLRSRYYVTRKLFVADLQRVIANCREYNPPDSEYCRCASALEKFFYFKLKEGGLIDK
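Free CoA generated was detected with ThioGlo1 (50uM) fluorescence at Ex340nm/Em540nm, read immediately and after 20 min at room temperature. Enzyme, 20 nM in HEPES pH 7.5 buffer, saw compounds 15 min before adding 75uM H3(1-25) peptide and 70uM acetyl-CoA.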
PLK1 PBD block = qHTS for Inhibitors of PLK1-PDB (polo-like kinase 1 - polo-box domain): Primary Screen; Serine/threonine-protein kinase PLK1 (Homo sapiens), P53350; Plk1 PBD binding of FITC phosphopeptide, fluorescence polarization; Potency, µM, inactives show max response, negative = inhibition, most hits filed as inhibitors; hit rate 2.8% among 360,000; also: series mostly up to about 57 µM; nearly all actives have a fitted effect of over 65% in size
TDP1 inh = qHTS Assay for Inhibitors of Tyrosyl-DNA Phosphodiesterase (TDP1); Tyrosyl-DNA phosphodiesterase 1 (Homo sapiens), Q9NUW8; recombinant TDP1, AlphaScreen DNA substrate cleavage; Potency, µM (titrated, usually from 130 µM), for the others: top-dose activity change, negative = inhibition, actives largely listed as inhibitors; hit rate 0.28% among 350,000; AID 485290, 2010; also: nearly all actives have a fitted effect of over 40% in size
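Signal: AlphaScreen proximity between streptavidin donor and anti-FITC acceptor beads on intact substrate. Reaction: Tdp1 1 nM, substrate 15 nM final, 5 min RT after 15 min compound preincubation.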
* = called active by the depositor; ? = inconclusive; / = no result shown; [ ] = remark or other dose. A selection: hits, their analogues and other compounds. The true share with any hit is near 18%. Calls follow the shape of the dose curve; as a rule, active = well fitted curve in the direction sought with a large enough effect; inconclusive = small, poorly fitted or top-dose-only effect, or another doubt; inactive = no such curve, though single readings can be large; an effect the other way counts as inactive or inconclusive. % is scaled to controls: 0 for no effect and ±100 for the full control effect; potency is read from the fitted curve at half-maximal effect.

SMILES	VDR inhibitor	TDP1 cell CPT	TDP1 cell noCPT	GCN5L2 inh	PLK1 PBD block	TDP1 inh
CCCCC[n+]1ccn(-c2nc3ccccc3nc2[N-]S(=O)(=O)c2ccc(C)cc2)c1	-4%	-2%	-5%	-20%	-15%	0%
CCc1ccc(-c2cc(C(=O)N/N=C/c3c[nH]c4ccccc34)[nH]n2)cc1	-13%	16µM*	6.5µM*	0%	-5%	8%
COCCCNC(=S)N1CCN(c2nc(-c3ccccc3)cs2)CC1	-12%	16µM*	12µM*	-3%	0%	/
S=c1[nH]nc(-c2ccco2)n1/N=C/C(Cl)=C/c1ccccc1	?	?	15µM*	-6%	?	11%
COc1ccc(C(=O)Nc2nncs2)cc1S(=O)(=O)N1CCOCC1	-5%	3%	6%	1%	-10%	-2%
CCOc1ccc(C(=O)Nc2sc3c(c2C(=O)OC)CC(C)(C)NC3(C)C)cc1	3%	?	16µM*	-3%	2%	/
Cc1ccc(CNC(=O)c2cc(-c3ccccc3)n(Cc3cc(C)no3)n2)cc1	2%	21µM*	?	-6%	2%	2%
Cc1nc2ccccc2n1-c1ccccc1	3%	?	?	2%	1%	4%
O=C(CN1C(=O)CSc2ccccc21)Nc1ccc2c(c1)OCCO2	-10%	-16%	-7%	-10%	27µM*	5%
CC(=O)c1ccc(NC(=O)COC(=O)c2ccccc2Nc2ccccc2)cc1	?	-14%	?	?	27µM*	2%
CCC1CC=CC2C1C(=O)N(Cc1ccccc1)C2c1ccc(C(F)(F)F)cc1 (stereo not given)	11%	/	/	/	/	-8%
O=C(COc1ccccc1)NC1CCSC1=O (stereo not given)	?	27%	-2%	-4%	-20%	2%
CCc1cccc(C)c1NC(=O)CN1CCN(S(=O)(=O)c2ccc(C(C)(C)C)cc2)CC1	3%	-42%	23µM*	-6%	6%	/
Cc1[nH]c(C)c(S(=O)(=O)NCCc2ccc(S(N)(=O)=O)cc2)c1C(=O)N1CCCC1	-21%	?	?	-3%	27µM*	2%
COc1cccc(CNC(=O)c2ccc(NC(=O)N3CCCCc4ccccc43)cc2)c1	-2%	?	21µM*	-3%	/	2%
c1ccc(C[n+]2c(-c3ccccc3)csc2Nc2ccccc2)cc1	-19%	10µM*	?	2%	-4%	3%
Cc1ccc(S(=O)(=O)N2CCCC(c3nc4c(nnn4Cc4ccc(OC(F)(F)F)cc4)c(=O)[nH]3)C2)cc1 (stereo not given)	4%	-6%	-13%	-5%	/	6%
c1ccc2c(C(c3nnnn3-c3ccc4c(c3)OCCO4)N3CCOCC3)ccnc2c1 (stereo not given)	/	3%	-2%	/	1%	/
CS(=O)(=O)c1ccc(Sc2nc3ccccc3s2)c([N+](=O)[O-])c1	-6%	10µM*	13µM*	21%	-15%	3%
Cc1c(CCO)sc[n+]1CC(=O)c1ccccc1	/	0.56µM*	?	/	/	/
Cc1cccc(C(=O)N/N=C/c2ccccn2)c1	-3%	?	15µM*	0%	-8%	3%
O=c1c(-c2ccco2)[n+]([O-])c2ccccc2n1OCc1ccccc1F	2%	-26%	?	-8%	?	4%
Nc1n[nH]c(=S)n1-c1ccc(Cl)cc1	?	-16%	?	?	12µM*	10%
CC(=O)Nc1ccc(Nc2nc(-c3sc(NC(C)=O)nc3C)cs2)cc1	32µM*	16µM*	13µM*	-15%	24µM*	/
C=CCn1c(SCC(=O)NC2CCCc3ccccc32)nnc1-c1ccncc1 (stereo not given)	-3%	?	?	-3%	3%	0%
SMILES	VDR inhibitor	TDP1 cell CPT	TDP1 cell noCPT	GCN5L2 inh	PLK1 PBD block	TDP1 inh
O=C(CNC(=O)c1ccccc1F)N/N=C/c1cc(Br)ccc1OCc1ccccc1	-4%	?	23µM*	-1%	-13%	3%
O=C(c1cncs1)N(Cc1cc2cc3c(cc2nc1N1CCOCC1)CCC3)CC1CCCO1 (stereo not given)	/	-6%[9.04 µM]	-12%	/	/	/
COc1ccc(-c2nnc(SCC(=O)Nc3ccc(Cl)cc3)s2)cc1	-10%	-23%	-19%	-2%	/	-1%
CC(C)Cn1c(-c2cccs2)nc2nc3ccccc3nc21	1%	16µM*	15µM*	-1%	-3%	-8%
Cn1nc(C2CC2)cc1NC(=O)C1(C)CCN1C(=O)CCc1ccccc1 (stereo not given)	/	-25%	-20%	/	-1%	/
CCOC(=O)c1cnc2c(C)cc(C)cc2c1NCCCN1CCOCC1	-10%	?	?	-15%	-13%	/
CCOc1ccc2nc(SC3CC(=O)N(c4cccc(OC)c4)C3=O)sc2c1 (stereo not given)	-2%	3.3µM*	3.7µM*	-8%	-4%	3%
COc1ccccc1NC(=O)c1oc2ccccc2c1NC(=O)c1c(F)cccc1F	-14%	?	?	-4%	/	-4%
CCOc1ccc(NC(=O)CSc2oc(-c3ccc(C)cc3)nc2S(=O)(=O)c2ccc(C)cc2)cc1	-10%	7.3µM*	5.8µM*	-8%	/	9%
Cc1ccccc1NC(=O)CSc1nc(-c2ccccc2)cn1-c1ccccc1F	1%	?	23µM*	-15%	/	8%
CCOc1ncccc1C(=O)NCc1ccccc1F	-5%	13%	-3%	-4%	-7%	8%
O=c1oc2ccccc2c(O)c1/C=N/c1ncccn1	-14%	-13%	-10%	-7%	-11%	-6%
Cc1ccc(S(=O)(=O)N2CCCC(c3nnc4n3-c3ccccc3SC4)C2)cc1 (stereo not given)	3%	?	15µM*	-5%	3%	8%
CCOc1ccc(C2c3c(oc4ccc(C)cc4c3=O)C(=O)N2CCCN(C)C)cc1OC (stereo not given)	4%	-10%	?	-4%	/	7%
